Among the data in PubChem BioAssay AID590 (National Center for Advancing Translational Sciences (NCATS), 2007) are max dye-equivalent concentration values, retold here.

Out of some 59,000 compounds screened, about 6,500 (11%) were called active. Roughly 15% stayed inconclusive and do not appear here. No stated cut-off is given here; in the data, active means max dye-equivalent concentration above about 10 nM; inconclusive means mostly about 1.1 nM to 9.6 nM; inactive means weaker than that. The list comes from a sample in which actives are over-represented; it also holds similar structures and randomly drawn compounds.

The nature of the assay: qHTS Assay for Spectroscopic Profiling in A350 Spectral Region. The following applies: Compound autofluorescence, 340/450 nm, Alexa 350 dye-equivalents; stronger effect = higher value.
Consider `COCCCNC(=O)CSc1nc2ccc(N3CCOCC3)cc2c(=O)n1CCc1ccccc1`, for which the max dye-equivalent concentration is 69 nM (active).

`CCON=C1C(C)(C)C(C)(C)C(C)(C)C1(C)C`: the max dye-equivalent concentration result is “inactive”. In the case of `COc1ccccc1CNc1ncncc1-c1cccnc1`, the max dye-equivalent concentration entry was “inactive”. The result for `COc1ccc(S(=O)(=O)N2CCOCC2)cc1C(=O)Nc1nc2ccccc2s1` reads 26 nM (active); that for `COc1ccc(-n2c(SCC(=O)Nc3ccc4c(c3)OCO4)nnc2C(C)N2CCCCC2)cc1` (stereo not drawn), “inactive”. The result for `COC(=O)c1ccccc1NC(=O)c1cncc(Br)c1` reads “inactive”; that for `O=c1c(-c2cc(F)cc(F)c2)nc2cnc(Oc3ccccc3)nc2n1C[C@H]1CCCO1`, 15 nM (active). With `Cc1ccc(Oc2nc3ccccc3n3c(C)nnc23)cc1` the entry was “inactive”; with `Cn1cc(-c2nc3cncnc3n(-c3ccccc3)c2=O)c2ccccc21`, “inactive”. As for `Cc1cccc(N)c1SC1CCCCC1O` (stereo not drawn), the max dye-equivalent concentration result was “inactive”.

For the molecule `Cn1c(SCC(=O)Nc2cccc(NC(=O)c3cccs3)c2)nnc1-c1ccncc1`, the max dye-equivalent concentration result is “inactive”. With `CCOc1cc(-c2noc(CCC(=O)N3CCOCC3)n2)ccc1OC` the entry was “inactive”. With `CC(Oc1ccc(Cl)cc1)C(=O)Nc1ncccn1` (stereo not drawn) the entry was “inactive”; with `CCOC(=O)CSc1nncc2ccc(OC)c(OC)c12`, “inactive”; with `O=C(Cn1cnc2c(cnn2-c2ccccc2)c1=O)NCc1ccccc1`, “inactive”. With `Cc1ccc(SCCN2C(=O)NC(C)(C)C2=O)cc1` the entry was “inactive”; with `Cc1ccc2[nH]c3c(c2c1)CN(C(=O)CN1CCN(c2ccccc2)CC1)CC3`, “inactive”; with `CNC(=O)n1ccc(C(=O)N2CCCCC2)n1`, “inactive”. Consider `O=C(Cn1nnc2ccccc2c1=O)Nc1cc(C(F)(F)F)ccc1N1CCOCC1`, for which the max dye-equivalent concentration entry was “inactive”.

`COc1cccc(-c2nnc(N(C)C(=O)c3ccno3)s2)c1`: the max dye-equivalent concentration was 32 nM (active).

On to `Cc1nc(SCC(=O)Nc2cc(C)on2)c2c(C)c(C)sc2n1`, for which the max dye-equivalent concentration entry was “inactive”.

As for `COc1ccc(-c2nc3n(c2Br)CCC3)cc1`, the max dye-equivalent concentration result was “inactive”. Turning to `CC1Cc2ccccc2N1C(=O)Cn1cnc2ccccc2c1=O` (stereo not drawn), the max dye-equivalent concentration result was “inactive”. With `CCOC(=O)c1[nH]c2ccccc2c1N=C(C)N(CC)CC` the entry was “inactive”; with `CCOC(=O)N1CCC(NC(=O)C(C)n2c3ccccc3c3cnn(C)c(=O)c32)CC1` (stereo not drawn), “inactive”. The result for `COc1ccc(CNc2ncncc2-c2ccccc2C)c(OC)c1` reads “inactive”; that for `COCCNC(=O)C(c1ccc(C)o1)N(Cc1cccs1)C(=O)c1snc(C(N)=O)c1N` (stereo not drawn), 88 nM (active); that for `COc1ccc(CCN2C(=O)c3[nH]nc(-c4ccccc4O)c3C2c2ccc(C)cc2)cc1OC` (stereo not drawn), 140 nM (active). The result for `Cc1c(NC(=O)C(C)OC(=O)c2cc3c4ccccc4n(C)c3s2)c(=O)n(-c2ccccc2)n1C` (stereo not drawn) reads 170 nM (active); that for `Cc1cc(C)c2c(n1)nn1c(N3CCN(c4cccc(Cl)c4)CC3)cc(C)nc21`, 110 nM (active). In the case of `CCCCC(CCC(=O)Nc1ccc(C(=O)OCC)cc1)C(=O)O` (stereo not drawn), the max dye-equivalent concentration entry is “inactive”.

For the molecule `COc1ccc(Cc2nnc(NC(=O)Cc3cccs3)s2)cc1`, the max dye-equivalent concentration entry is “inactive”. The result for `CCOC(=O)c1c(C)[nH]c(C(=O)NCc2ccccc2OC)c1C` reads “inactive”; that for `CCNC(=O)c1c(O)c2cccc3c2n(c1=O)CC3`, 22 nM (active); that for `CCS(=O)(=O)N1CCCC(C(=O)NCCCN(C)Cc2ccccc2)C1` (stereo not drawn), “inactive”. The result for `Fc1ccccc1OCCCCn1cncn1` reads “inactive”; that for `CCOc1ccc2cc(C#N)c(SCC(=O)OC)nc2c1`, 31 nM (active); that for `CCn1c(COc2cccc(OC)c2)nnc1SCC(=O)N1CCOCC1`, “inactive”.

For the molecule `CCSC1=C(C#N)C(=O)n2c1cc1c2CCCC1`, the max dye-equivalent concentration result was “inactive”. The result for `CC(C)C(=O)N1CCN(c2nc(-c3ccccc3)c3c(c2C#N)CC(C)(C)OC3)CC1` reads 200 nM (active); that for `O=C(Nc1cccc(F)c1)N1CC2(CCN(C(=O)c3csnn3)CC2)C1`, “inactive”; that for `CS(=O)(=O)N1CCC2(CC1)CN(Cc1cc(C(F)(F)F)cc(C(F)(F)F)c1)C2`, “inactive”. In the case of `O=C(COC(=O)CCC(=O)c1cccs1)NCc1ccco1`, the max dye-equivalent concentration result is “inactive”. The result for `CC(C)C1Cc2c(sc3c2c(=O)n(-c2ccccc2)c2nncn32)CO1` (stereo not drawn) reads “inactive”. For the molecule `NS(=O)(=O)c1cc(C(=O)O)c(Cl)c([N+](=O)[O-])c1Cl`, the max dye-equivalent concentration entry was “inactive”. `COc1ccccc1N1CCN(C(=O)c2cc(-c3ccc(Cl)c(Cl)c3)on2)CC1`: the max dye-equivalent concentration result is “inactive”. `Cc1cc(C)c2c(c1)cc(C)c1nnc(SCC(=O)Nc3cc(C)on3)n12`: the max dye-equivalent concentration entry is “inactive”. With `COc1ccccc1NC(=O)C1=C(C)NC2=C(C(=O)CCC2)C1c1ccc(C)o1` (stereo not drawn) the figure was 16 nM (active); with `CN1CCN(Cc2nc3c(c(=O)n(C)c(=O)n3C)n2Cc2cccc3ccccc23)CC1`, “inactive”. The result for `Fc1ccc(-c2nnc3sc(-c4ccc5c(c4)OCO5)nn23)cc1` reads 36 nM (active). The result for `COc1cc2c(cc1OC)C(c1ccncc1)CC(=O)N2` (stereo not drawn) reads “inactive”; that for `CN(CCc1ccccn1)S(=O)(=O)c1ccc2c3c(cccc13)C(=O)N2`, 790 nM (active); that for `COc1ccc(OC)c(C(=O)CSc2nnc(-c3cccs3)o2)c1`, 150 nM (active).
